# Assay results taken from PubChem BioAssay (Tox21).
# Values joined by “and” are separate entries in the source; they are usually repeats but may differ in a detail not shown here. Identical values can stand only once. Records with an inconclusive call do not appear. Entries that show only a call come without a potency. More than one record can exist for a structure, and the calls need not agree. Active and inactive are the calls of the source. Unless noted, the call rests on the fitted dose curve; in most records, active means well fitted curve in the direction sought with a large enough effect in the repeat runs; inconclusive means weak or mixed curves; inactive means no such curve, though single readings can be large; an effect the other way counts as inactive or inconclusive.
# Experiments:
# [1] = qHTS assay to identify small molecule antagonists of the glucocorticoid receptor (GR) signaling pathway - cell viability counter screen (AID 720693); further: nearly all actives have a fitted effect of over 55% in size
# [2] = qHTS assay to identify small molecule antagonists of the androgen receptor (AR) signaling pathway - cell viability counter screen (AID 743033; further: nearly all actives have a fitted effect of over 45% in size; further: potency means the concentration at half of the fitted maximal effect)
# [3] = qHTS assay to identify small molecule antagonists of the androgen receptor (AR) signaling pathway using the MDA cell line - cell viability counter screen (AID 743041; further: nearly all actives have a fitted effect of over 45% in size)
# How it was run: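 R1881-driven MDA-kb2 AR-luc cells, 3,000/well, were dosed with library compounds for 16 h; cell health came from CellTiter-Fluor fluorescence in the reporter wells.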
# [4] = qHTS assay to identify small molecule antagonists of the thyroid receptor (TR) signaling pathway - cell viability counter screen (AID 743064); further: nearly all actives have a fitted effect of over 50% in size; further: potency means the concentration at half of the fitted maximal effect
# How it was run: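 CellTiter-Fluor readout, 30 min at 37 °C/5% CO2, following 23.5 h incubation of GH3.TRE-Luc cells with test compound and 1 nM T3 (final).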
# [5] = qHTS assay to identify small molecule antagonists of the thyroid receptor (TR) signaling pathway (AID 743065); further: nearly all actives have a fitted effect of over 55% in size; further: potency means the concentration at half of the fitted maximal effect; on activity, negative = inhibition: series mostly up to about 70 µM
# How it was run: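 Antagonism measured as loss of luciferase signal in GH3 cells stably carrying a TRE-luciferase reporter, co-treated with compound and T3 (1 nM final) for 23.5 h at 37 C. Viability was read in the same well by CellTiter-Fluor.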
# [6] = system: thyroid hormone receptor (rat, GH3 cells); test: qHTS assay to identify small molecule agonists of the thyroid receptor (TR) signaling pathway (AID 743066; calls by dose curve)
# [7] = target: Estrogen receptor (Homo sapiens) (UniProt P03372); test: qHTS assay to identify small molecule antagonists of the estrogen receptor alpha (ER-alpha) signaling pathway (AID 743069; active means well fitted curve in the direction sought with a large enough effect in the signal ratio in the repeat runs, not every such curve was filed as active; the % refers to the signal ratio)
# Chain of Estrogen receptor (Homo sapiens) (P03372 whole entry, looked up): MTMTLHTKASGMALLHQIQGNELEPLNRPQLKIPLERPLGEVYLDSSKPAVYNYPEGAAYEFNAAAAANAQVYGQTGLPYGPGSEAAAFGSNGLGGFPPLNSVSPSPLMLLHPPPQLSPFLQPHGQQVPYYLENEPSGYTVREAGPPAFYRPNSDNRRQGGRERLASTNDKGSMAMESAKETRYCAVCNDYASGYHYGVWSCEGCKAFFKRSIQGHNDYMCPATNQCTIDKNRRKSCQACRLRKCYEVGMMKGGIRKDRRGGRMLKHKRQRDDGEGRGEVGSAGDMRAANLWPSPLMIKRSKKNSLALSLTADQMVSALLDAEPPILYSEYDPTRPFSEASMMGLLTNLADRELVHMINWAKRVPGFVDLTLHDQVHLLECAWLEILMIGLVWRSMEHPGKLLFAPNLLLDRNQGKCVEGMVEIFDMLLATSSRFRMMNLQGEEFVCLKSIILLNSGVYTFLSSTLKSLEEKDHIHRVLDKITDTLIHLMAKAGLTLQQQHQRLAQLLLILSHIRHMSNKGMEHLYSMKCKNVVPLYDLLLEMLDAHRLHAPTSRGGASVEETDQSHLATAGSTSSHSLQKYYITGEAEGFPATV
# How it was run: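 Compound effects are measured against 17beta-estradiol stimulation in HEK293 cells with a UAS-controlled beta-lactamase reporter for ER-alpha. Exposure lasts 18 hr at 37C; LiveBLAzer B/G FRET substrate follows for 2 hr at room temperature.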
# [8] = qHTS assay to identify small molecule antagonists of the estrogen receptor alpha (ER-alpha) signaling pathway - cell viability counter screen (AID 743074; calls by dose curve;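 further: HEK293 cells carrying ER-alpha-UAS-bla reporter stimulated with 17beta-estradiol; nearly all actives have a fitted effect of over 45% in size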)
# [9] = target: Estrogen receptor (Homo sapiens) (UniProt P03372); test: qHTS assay to identify small molecule agonists of the estrogen receptor alpha (ER-alpha) signaling pathway (AID 743075; calls by dose curve)
# [10] = target: Estrogen receptor (Homo sapiens) (UniProt P03372); test: qHTS assay to identify small molecule agonists of the estrogen receptor alpha (ER-alpha) signaling pathway using the BG1 cell line (AID 743079); further: nearly all actives have a fitted effect of over 20% in size; further: potency means the concentration at half of the fitted maximal effect
# [11] = qHTS assay to identify small molecule antagonists of the estrogen receptor alpha (ER-alpha) signaling pathway using the BG1 cell line (AID 743080; calls by dose curve;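 further: BG1 cells stimulated with 17beta-estradiol alongside compound; series mostly up to about 70 µM; nearly all actives have a fitted effect of over 25% in size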)
# How it was run: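 Endogenous full-length ER-alpha in BG1-Luc-4E2 cells drives a stably integrated 4×ERE luciferase gene; compounds were tested against 17beta-estradiol over 21.5 h, with luminescence and multiplexed viability fluorescence recorded.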
# [12] = qHTS assay to identify small molecule antagonists of the estrogen receptor alpha (ER-alpha) signaling pathway using the BG1 cell line - cell viability counter screen (AID 743081);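 further: compound given together with 17beta-estradiol as the ER stimulus; series mostly up to about 70 µM; nearly all actives have a fitted effect of over 45% in size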
# [13] = target: Aromatase (Homo sapiens) (UniProt P11511); test: qHTS assay to identify aromatase inhibitors (AID 743083); further: nearly all actives have a fitted effect of over 55% in size; further: potency means the concentration at half of the fitted maximal effect; on activity, negative = inhibition: series mostly up to about 70 µM
# Chain of Aromatase (Homo sapiens) (P11511 whole entry, looked up): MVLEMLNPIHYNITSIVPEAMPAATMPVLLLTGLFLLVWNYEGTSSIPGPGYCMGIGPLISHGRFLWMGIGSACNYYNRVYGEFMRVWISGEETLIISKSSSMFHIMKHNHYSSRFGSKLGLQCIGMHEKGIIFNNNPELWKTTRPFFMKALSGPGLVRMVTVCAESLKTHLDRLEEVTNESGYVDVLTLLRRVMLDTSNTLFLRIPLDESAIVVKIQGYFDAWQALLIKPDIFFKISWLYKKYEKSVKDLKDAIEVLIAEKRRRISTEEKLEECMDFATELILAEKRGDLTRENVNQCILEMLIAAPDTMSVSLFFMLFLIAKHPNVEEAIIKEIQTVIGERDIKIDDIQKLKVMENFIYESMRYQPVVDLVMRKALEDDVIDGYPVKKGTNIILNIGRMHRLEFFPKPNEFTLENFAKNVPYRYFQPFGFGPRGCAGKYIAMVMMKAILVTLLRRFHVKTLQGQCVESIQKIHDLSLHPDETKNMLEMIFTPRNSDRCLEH
# [14] = qHTS assay for identifying genotoxic compounds that show differential cytotoxicity against isogenic chicken DT40 cell lines with known DNA damage response pathways - Rev3 mutant cell line (AID 743014); further: nearly all actives have a fitted effect of over 55% in size; further: potency means the concentration at half of the fitted maximal effect
# [15] = qHTS assay for identifying genotoxic compounds that show differential cytotoxicity against isogenic chicken DT40 cell lines with known DNA damage response pathways - Rad54/Ku70 mutant cell line (AID 743015); further: nearly all actives have a fitted effect of over 60% in size; further: potency means the concentration at half of the fitted maximal effect
# [16] = qHTS assay for identifying genotoxic compounds that show differential cytotoxicity against isogenic chicken DT40 cell lines with known DNA damage response pathways - wild type cell line (AID 743012); further: nearly all actives have a fitted effect of over 60% in size; further: potency means the concentration at half of the fitted maximal effect
# How it was run: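 Wild-type DT40 cells (300/well) exposed to compounds for 40 hours at 37 C/5% CO2. Viability read by CellTiter-Glo luminescence after 30 min at room temperature.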
# [17] = target: Androgen receptor (Homo sapiens) (UniProt P10275); test: qHTS assay to identify small molecule antagonists of the androgen receptor (AR) signaling pathway (AID 743035; active means well fitted inhibition curve with a large enough effect in the signal ratio in the repeat runs, not every such curve was filed as active; the % refers to the signal ratio)
# Chain of Androgen receptor (Homo sapiens) (P10275 whole entry, looked up): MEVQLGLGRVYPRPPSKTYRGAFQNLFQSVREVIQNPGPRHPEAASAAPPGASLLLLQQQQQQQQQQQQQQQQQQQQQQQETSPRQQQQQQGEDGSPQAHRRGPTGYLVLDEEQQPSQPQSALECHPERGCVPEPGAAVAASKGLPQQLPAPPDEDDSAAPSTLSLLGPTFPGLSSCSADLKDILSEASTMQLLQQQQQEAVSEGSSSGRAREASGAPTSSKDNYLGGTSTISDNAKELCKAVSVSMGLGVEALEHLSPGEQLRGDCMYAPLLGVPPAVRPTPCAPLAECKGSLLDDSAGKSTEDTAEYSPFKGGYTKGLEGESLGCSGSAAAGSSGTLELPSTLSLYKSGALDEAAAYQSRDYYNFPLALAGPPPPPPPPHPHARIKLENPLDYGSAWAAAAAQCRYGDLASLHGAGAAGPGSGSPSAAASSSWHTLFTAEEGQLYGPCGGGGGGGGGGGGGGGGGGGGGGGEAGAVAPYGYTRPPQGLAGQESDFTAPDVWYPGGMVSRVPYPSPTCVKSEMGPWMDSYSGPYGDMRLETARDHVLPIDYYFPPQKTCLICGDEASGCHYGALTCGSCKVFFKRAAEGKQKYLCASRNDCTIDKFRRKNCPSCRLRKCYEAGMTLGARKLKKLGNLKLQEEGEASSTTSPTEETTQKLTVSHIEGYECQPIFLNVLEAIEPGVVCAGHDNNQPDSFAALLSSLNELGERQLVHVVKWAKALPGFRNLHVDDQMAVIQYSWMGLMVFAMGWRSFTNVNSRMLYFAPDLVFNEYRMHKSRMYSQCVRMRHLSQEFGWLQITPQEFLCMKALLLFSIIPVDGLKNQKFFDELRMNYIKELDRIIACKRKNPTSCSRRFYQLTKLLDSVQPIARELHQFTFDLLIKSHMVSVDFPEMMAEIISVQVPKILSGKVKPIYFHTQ
# How it was run: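 HEK293 cells stably carrying UAS-beta-lactamase reporter, 2,000/well, given compounds plus R1881 agonist and incubated 16 h at 37C. LiveBLAzer B/G FRET substrate then added for 2 h at room temperature before fluorescence reading.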
# [18] = target: Androgen receptor (Homo sapiens) (UniProt P10275); test: qHTS assay to identify small molecule agonists of the androgen receptor (AR) signaling pathway (AID 743036; active means well fitted activation curve with a large enough effect in the signal ratio in the repeat runs, with a control signal flat, not every such curve was filed as active; the % refers to the signal ratio)
# How it was run: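 Following a 4 h settling period, AR-UAS-bla HEK293 cells were dosed with compounds for 16 h at 37C. A 2 h room-temperature incubation with LiveBLAzer B/G FRET substrate preceded the fluorescence measurement.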
# [19] = target: Androgen receptor (Homo sapiens) (UniProt P10275); test: qHTS assay to identify small molecule agonists of the androgen receptor (AR) signaling pathway using the MDA cell line (AID 743040; further: nearly all actives have a fitted effect of over 20% in size)
# How it was run: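 After a 5 h incubation at 37C and 0% CO2, MDA-kb2 reporter cells were dosed with compounds in DMSO and kept 16 h under the same conditions. Luciferase activity was then read as luminescence with ONE-Glo.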
# [20] = target: Androgen receptor (Homo sapiens) (UniProt P10275); test: qHTS assay to identify small molecule antagonists of the androgen receptor (AR) signaling pathway using the MDA cell line (AID 743042; further: nearly all actives have a fitted effect of over 55% in size)
# How it was run: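 Antagonist mode: compounds plus R1881 agonist added to MDA-kb2 AR-luc cells, incubated 16 h at 37C. Luciferase reporter luminescence quantified, with multiplexed CellTiter-Fluor readout for cell viability.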
smiles,measurement,setting,value
COC(=O)C1=C(C)NC(C)=C(C(=O)OC)C1c1ccccc1[N+](=O)[O-],outcome,[1],inactive
same,Potency,[2],inactive and 49 µM (active)
same,Potency,[3],inactive
same,Potency,[4],48.6 µM (active)
same,Potency,[5],30.7 µM (active)
same,outcome,[6],inactive
same,outcome,[7],inactive
same,outcome,[8],inactive
same,Potency,[9],inactive
same,Potency,[10],inactive
same,outcome,[11],inactive
same,Potency,[12],inactive
same,Potency,[13],68.7 µM (active)
O=c1[nH]c(=O)n([C@H]2C[C@H](O)[C@@H](CO)O2)cc1I,outcome,[1],inactive
same,Potency,[14],1.8 µM (active)
same,Potency,[15],2.02 µM (active)
same,Potency,[3],inactive
same,Potency,[4],inactive
same,Potency,[5],inactive
same,outcome,[6],inactive
same,outcome,[8],inactive
same,Potency,[12],inactive
same,Potency,[13],inactive
CCC(=O)OC(C)c1ccccc1 (centres undefined),outcome,[1],inactive
same,Potency,[14],inactive
same,Potency,[15],inactive
same,Potency,[2],inactive
same,Potency,[3],inactive
same,Potency,[4],inactive
same,outcome,[6],inactive
same,outcome,[7],inactive
same,outcome,[8],inactive
same,Potency,[9],inactive
same,Potency,[10],inactive
same,outcome,[11],inactive
same,Potency,[12],inactive
same,Potency,[13],inactive
CS(=O)(=O)O,Potency,[16],inactive
same,Potency,[14],inactive
same,Potency,[15],inactive
same,Potency,[2],inactive
same,outcome,[17],inactive
same,outcome,[18],inactive
same,Potency,[19],inactive
same,Potency,[3],inactive
same,Potency,[4],inactive
same,Potency,[5],inactive
same,outcome,[6],inactive
same,outcome,[7],inactive
same,outcome,[8],inactive
same,Potency,[9],inactive
same,Potency,[10],inactive
same,outcome,[11],inactive
same,Potency,[12],inactive
same,Potency,[13],inactive
CC(=O)Nc1c(I)cc(I)c(C(=O)O)c1I,Potency,[16],inactive
same,Potency,[14],inactive
same,Potency,[15],inactive
same,Potency,[3],inactive
same,Potency,[4],inactive
same,outcome,[6],inactive
same,outcome,[8],inactive
same,Potency,[9],inactive
same,Potency,[10],inactive
same,outcome,[11],inactive
same,Potency,[12],inactive
same,Potency,[13],inactive
C=COCC1CCC(CO)CC1 (centres undefined),outcome,[1],inactive
same,Potency,[14],inactive
same,Potency,[15],inactive
same,Potency,[2],inactive
same,Potency,[3],inactive
same,outcome,[6],inactive
same,Potency,[9],inactive
same,Potency,[10],inactive
same,outcome,[11],inactive
same,Potency,[12],inactive
same,Potency,[13],inactive
CCOC(=O)CC(C)=O,outcome,[1],inactive
same,Potency,[14],inactive
same,Potency,[15],inactive
same,Potency,[2],inactive
same,Potency,[3],inactive
same,Potency,[5],inactive
same,outcome,[6],inactive
same,Potency,[12],inactive
CCCCCCCCCCCCCC=O,"viability change, negative = cytotoxic",[1],-0.799% [at 7.04 µM] (inactive)
same,"activity change, negative = cytotoxicity",[15],-24.1% [at 8.55 µM] (inactive)
same,"activity change, negative = cytotoxicity",[2],5.83% [at 7.04 µM] (inactive)
same,"viability change, negative = cytotoxic",[3],-4.68% [at 8.47 µM] (inactive)
same,"activity change, negative = cytotoxic",[4],-8.15% [at 8.44 µM] (inactive)
same,"activity, negative = inhibition",[5],-3.68% [at 8.44 µM] (inactive)
same,activation,[6],0.523% [at 8.08 µM] (inactive)
same,"activity, negative = inhibition",[7],-10.5% [at 6.71 µM] (inactive)
same,"activity, negative = cytotoxicity",[8],-17.6% [at 6.72 µM] (inactive)
same,activation,[9],2.95% [at 6.71 µM] (inactive)
same,Potency,[10],2.69 µM (active)
same,"activity change, negative = inhibition",[11],0.386% [at 8.47 µM] (inactive)
same,"activity change, negative = cytotoxicity",[12],-2.15% [at 8.47 µM] (inactive)
same,"activity, negative = inhibition",[13],-2.09% [at 8.47 µM] (inactive)
C=C(C)CS(=O)(=O)O,outcome,[1],inactive
same,Potency,[14],inactive
same,Potency,[15],inactive
same,Potency,[19],inactive
same,Potency,[3],inactive
same,Potency,[20],inactive
same,Potency,[4],inactive
same,outcome,[6],inactive
same,outcome,[7],inactive
same,outcome,[8],inactive
same,Potency,[9],inactive
same,Potency,[10],inactive
same,outcome,[11],inactive
same,Potency,[12],inactive
same,Potency,[13],inactive
O=c1cc(-c2ccccc2)oc2ccccc12,Potency,[16],21.7 µM (active)
same,Potency,[14],48.6 µM (active) and 43.1 µM (active)
same,Potency,[15],56.9 µM (active)
same,Potency,[2],inactive
same,Potency,[19],inactive
same,Potency,[3],inactive
same,Potency,[20],inactive
same,Potency,[4],inactive
same,Potency,[5],inactive
same,outcome,[6],inactive
same,outcome,[7],inactive
same,outcome,[8],inactive
same,Potency,[10],2.43 µM (active) and 3.95 µM (active)
same,Potency,[12],inactive
